In the library only some 19% were active in any assay of this set; here they are far more common.
HT1080NT lethal: qHTS for induction of synthetic lethality in tumor cells producing 2HG: qHTS for the HT-1080-NT fibrosarcoma cell line; 360,000 compounds, 1.6% hits; HT-1080-NT fibrosarcoma viability, CellTiter-Glo ATP luminescence, 48 h; AID 686970, 2013; Potency, µM (highest dose often 46.1 µM), inactives show at the top dose activity, negative = less viability, usual class: cytotoxic;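 note: NT is the 2HG producing partner of a matched IDH1 knockdown line; potency is the fitted concentration of half-maximal effect; 0% = DMSO-treated cells and -100% = media-only wells without cells; nearly all actives have a fitted effect of over 55% in size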
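Viability of the 2HG-overproducing fibrosarcoma line after 48 hours of compound exposure at 37 degrees C was determined by luminescence with CellTiter-Glo, and concentration-effect curves were then fitted and categorized.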
IL-1B inflam inh: qHTS for Inhibitors of Inflammasome Signaling: IL-1-beta AlphaLISA Primary Screen; activity change, % at 57.5 µM; AID 743279, 2014; 360,000 compounds, 4.7% hits; THP-1 LPS/ATP IL-1B secretion, AlphaLISA, 16 h; active compounds read low; in the data active = activity change below about -50%; inconclusive = mostly about -30% to -49%
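Secreted IL-1B measured by AlphaLISA bead assay after 16 h compound exposure of THP-1 cells; compounds (final up to 57.5 uM) added 1 h before LPS (250 ng/mL) and ATP (1.25 mM) stimulation; lower signal means less secretion.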
TDP1 cell noCPT: qHTS for Inhibitors of human tyrosyl-DNA phosphodiesterase 1 (TDP1): qHTS in cells in absence of CPT; 420,000 compounds, 15% hits; DT40 Tdp1-/- hTDP1 cells, no CPT, ATP luminescence, 48 h; Potency, µM (doses to about 46.2 µM), for inactives: at the top dose activity change, negative = growth inhibition, usual class: inhibitors; note: potency is the fitted concentration of half-maximal effect; nearly all actives have a fitted effect of over 55% in size
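Growth of hTDP1-complemented DT40 Tdp1-knockout cells is measured by ATP luminescence after at least 48 hr compound exposure at 37 °C, with DMSO substituting for the 20 nM CPT used in the parallel screen.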
TDP1 cell CPT: qHTS for Inhibitors of human tyrosyl-DNA phosphodiesterase 1 (TDP1): qHTS in cells in presence of CPT | chicken DT40 Tdp1-/-;hTDP1 cells + 20 nM CPT, ATP luminescence, 48 h | Potency, µM (series often up to 46.2 µM), for the others: at the top dose activity change, negative = growth inhibition, hits mostly inhibitors | 420,000 compounds, 12% hits | AID 686979, 2013; note: potency is the fitted concentration of half-maximal effect; nearly all actives have a fitted effect of over 55% in size
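Cell growth measured by CellTiter-Glo luminescence after a minimum 48 h, 37 C compound exposure with 20 nM CPT in Tdp1-knockout DT40 cells stably expressing hTDP1, seeded 400/well; qHTS titration format.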
HT1080 IDH1KD tx: qHTS for induction of synthetic lethality in tumor cells producing 2HG: qHTS for the HT-1080-IDH1KD cell line; HT-1080 IDH1 knockdown viability, ATP luminescence, 48 h; Potency, µM (titrated, usually from 46.1 µM), for inactives: top-dose activity, negative = toxicity, hits mostly cytotoxic; 360,000 compounds, 2% hits; AID 686971, 2013;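 note: potency is the fitted concentration of half-maximal effect; 0% = DMSO wells and -100% = cell-free medium wells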
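IDH1KD HT-1080 cells, 750/well, RPMI + 5% FBS; compound pinned after 2 h settling; 48 h, 37 °C; CellTiter-Glo luminescence; % activity normalised to DMSO and no-cell wells; curves fitted, classed by r2 and efficacy.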
* marks the source's active call; other numbers are inactive results; [ ] = another dose, or the depositor's remark. Unless noted, calls come from the whole dose curve; as a rule, active = well fitted curve in the direction sought with a large enough effect; inconclusive = small, poorly fitted or top-dose-only effect, or another doubt; inactive = no such curve, though single readings can be large; an effect the other way counts as inactive or inconclusive. Unless noted, % is set by controls: 0 for no effect and ±100 for the full control effect.

CC(C)C1CN1CC(O)Cn1ccnc1[N+](=O)[O-] (centres undefined) was read as HT1080NT lethal inconclusive, IL-1B inflam inh -17, TDP1 cell noCPT inconclusive, TDP1 cell CPT 18µM* and HT1080 IDH1KD tx inconclusive.
`COc1ccc(-c2nn(CCC#N)cc2C(=O)NCc2ccccc2)cc1` gave HT1080NT lethal 13%, IL-1B inflam inh 13, TDP1 cell noCPT 27%, TDP1 cell CPT -19% and HT1080 IDH1KD tx 3%.
CCOP(=O)(OCC)C(Nc1cccc(C(F)(F)F)c1)c1ccc(C)cc1 (centres undefined) was read as HT1080NT lethal inconclusive, IL-1B inflam inh -16, TDP1 cell noCPT 18µM*, TDP1 cell CPT inconclusive and HT1080 IDH1KD tx inconclusive.
Cc1ccc(-c2nc(S(=O)(=O)c3ccc(C)cc3)c(SCC(=O)Nc3ccc(F)cc3)o2)cc1 was read as TDP1 cell noCPT 23µM* and TDP1 cell CPT 16µM*.
Screening CN(C(=O)COC(=O)c1cn(C)c2ccccc12)C1CCCCC1 returned HT1080NT lethal 8%[9.24 µM], IL-1B inflam inh -50*, TDP1 cell noCPT -4%, TDP1 cell CPT -24% and HT1080 IDH1KD tx 4%.
Cc1cccc(CCNCc2cc3ccc(C)cc3[nH]c2=O)c1 was read as HT1080NT lethal -12%, IL-1B inflam inh -12, TDP1 cell noCPT inconclusive, TDP1 cell CPT 23µM* and HT1080 IDH1KD tx -10%.
Screening CCCCc1ccc(NC(=O)c2cccn(Cc3ccc(Cl)cc3)c2=O)cc1 returned TDP1 cell noCPT -22% and TDP1 cell CPT -22%.
`O=[N+]([O-])c1nccn1CO[C@@H](CO)[C@H](O)CO` gave TDP1 cell noCPT 2% and TDP1 cell CPT inconclusive.
CCC(=NC(C)c1ccccc1)c1c(O)n(C)c(=O)n(C)c1=O (centres undefined) was read as HT1080NT lethal -19%, IL-1B inflam inh -26, TDP1 cell noCPT 7.3µM*, TDP1 cell CPT 21µM* and HT1080 IDH1KD tx -26%.
For c1ccc(-c2ccc3c(c2)CNCc2cnnn2-3)cc1 the results were HT1080NT lethal 17%, IL-1B inflam inh 2, TDP1 cell noCPT -15%, TDP1 cell CPT -25% and HT1080 IDH1KD tx 8%.
O=C1NC(=O)N(CCc2ccc(F)cc2)C(=O)/C1=C/c1cccs1 was read as HT1080NT lethal inconclusive, IL-1B inflam inh -97*, TDP1 cell noCPT 16µM*, TDP1 cell CPT 16µM* and HT1080 IDH1KD tx -27%.
`CC(C)Oc1ccc(CNC(=O)Oc2ccccc2)cc1` gave HT1080NT lethal -3%, IL-1B inflam inh 0, TDP1 cell noCPT -12%, TDP1 cell CPT 2% and HT1080 IDH1KD tx inconclusive.
COc1cccc(C(=O)C2CCCN(Cc3cccc(C)n3)C2)c1 (centres undefined) was read as HT1080NT lethal -1%, IL-1B inflam inh 18, TDP1 cell noCPT 16µM*, TDP1 cell CPT 18µM* and HT1080 IDH1KD tx -9%.
Screening CCOc1ccc(Cn2c(=O)oc3ccc(C)cc32)cc1OC returned HT1080NT lethal -23%, IL-1B inflam inh -12, TDP1 cell noCPT inconclusive, TDP1 cell CPT inconclusive and HT1080 IDH1KD tx -9%.
`COc1ccc(-c2nn3c(=O)cc(CN4CCN(S(=O)(=O)c5ccc(C)cc5)CC4)nc3s2)cc1` gave TDP1 cell noCPT 16µM* and TDP1 cell CPT 21µM*.
C(=NN1CCCCCC1)c1c[nH]c2ccccc12 was read as HT1080NT lethal 10%, IL-1B inflam inh 8, TDP1 cell noCPT -17%, TDP1 cell CPT 0% and HT1080 IDH1KD tx 15%.
